Compounds without any hit were thinned out: in the full panel of roughly 83,000, 20% have a hit.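 Interpretation: 100, growth as untreated; towards 0, rising growth inhibition; 0, no net growth; 0 to -100, cell death. Compounds scoring below 10 were considered active.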 Values without a mark were called inactive. Activity calls are given as the source filed them.
Test system: NCI/ADR-RES ovarian
Test: NCI-60 one-dose screen, 48 h (100 = growth as untreated, 0 = no growth, -100 = all killed)
Conditions: 10 µM
Experimental: Growth inhibition of the NCI/ADR-RES human […] tumor cell line is measured as a screen for anti-cancer activity. Cells are grown in 96 well plates and exposed to the test compound for 48 hours. Compounds are tested at a single concentration, which is 10^-5 M for most compounds. The reported endpoint is percent growth (GI% or GIPRCNT), where numbers from 0 - 100% represent growth inhibition, and numbers from -100% - 0 represent cell death. For example, a value of 40 represents 60% growth inhibition. A value of 0 means no net growth occurred over the course of the experiment. A value of -40 indicates 40% of cells at the beginning of the experiment died by the end of the experiment. A value of -100 means all cells are dead at the end of the experiment.
NCI-60 Human Tumor Cell Lines Screen was performed using the standard one-dose NCI protocol, which is described in more detail at https://dtp.cancer.gov/discovery_development/nci-60/default.htm.
Compounds with GIPRCNT values below 10 were considered active. Activity score was based on GIPRCNT using the following formula: […]
Score is 0 for GIPRCNT values of 100 or above, 50 for GIPRCNT values of 0, and 100 for GIPRCNT values of -100.

Question: Which growth does the source give for Cn1cc(-c2nnc(N)nc2-c2c[nH]c3ccccc23)c2cc(Br)cnc21 here?
Answer: The growth was -5.86% (active).

Question: How did the growth turn out when C#C[C@]1(O)CC[C@H]2[C@@H]3CC=C4c5sc(Nc6ccc(N(C)C)cc6)nc5CC[C@]4(C)[C@H]3CC[C@@]21C was run?
Answer: The growth was 9.68% (active).

Question: With CC1[C@H]2[C@H](C[C@H]3[C@@H]4CC=C5c6sc(Nc7cccc(Cl)n7)nc6CC[C@]5(C)[C@H]4CC[C@@]32C)O[C@]12CC[C@@H](C)CO2 (stereo not given in full) as the molecule, how does the growth read?
Answer: Its growth is 94%.

Question: Which growth does the source give for COc1cc2oc(-c3cccc(C(=O)Nc4ccc(Cl)cc4)c3)cc(=O)c2c(OCCN)c1OC here?
Answer: Its growth is -74.7% (active).

Question: For C#C[C@]1(O)CC[C@H]2[C@@H]3CC=C4c5sc(Nc6ccc(C(F)(F)F)cn6)nc5CC[C@]4(C)[C@H]3CC[C@@]21C, which growth is on record?
Answer: The growth was -19.9% (active).

Question: With COC(=O)CNC(=O)COc1c(OC)c(OC)cc2oc(-c3cccc(C(=O)Nc4ccc(Cl)cc4)c3)cc(=O)c12 as the molecule, how does the growth read?
Answer: The growth was 47.5%.

Question: How did the growth turn out when O=C(Nc1ccc(Oc2ncnc3scc(Nc4n[nH]c(=S)s4)c23)cc1)C1(C(=O)Nc2cccc(C(F)(F)F)c2)CC1 was run?
Answer: Its growth is 104%.

Question: Which growth does the source give for COc1ccc(-n2c(SCC(=O)NNS(=O)(=O)c3ccccc3)nc3ccc(Cl)cc3c2=O)cc1 here?
Answer: The growth was 105%.

Question: With COc1ccc2[nH]cc(-c3nc(N)nnc3-c3cn(C)c4ncc(Br)cc34)c2c1 as the molecule, how does the growth read?
Answer: Its growth is 12.5%.

Question: For C#CCOc1cc(N(CC)CC)ccc1C(C(=O)NC(C)(C)C)N(C(=O)C1CCc2cc(F)ccc2O1)c1ccc(F)cc1F (stereo not given), which growth is on record?
Answer: Its growth is 53.1%.

Question: O=C(Nc1ccc(OCC(=O)c2ccc(Cl)cc2)cc1)Nc1ccc(Cl)c(C(F)(F)F)c1 was tested. Which growth did it give?
Answer: The growth was 57.6%.

Question: CC1(C)CC(=O)C2=C(C1)N(Cc1ccc(C(=O)O)cc1)C1=C(C(=O)CC(C)(C)C1)C2c1ccc(Cl)cc1 was tested. Which growth did it give?
Answer: The growth was 95.3%.

Question: For Nc1nnc(-c2c[nH]c3ncc(Br)cc23)c(-c2c[nH]c3ccc(Br)cc23)n1, which growth is on record?
Answer: The growth was 52.9%.

Question: For C#C[C@]1(O)CC[C@H]2[C@@H]3CC=C4c5sc(Nc6cc(C)cc(C)n6)nc5CC[C@]4(C)[C@H]3CC[C@@]21C, which growth is on record?
Answer: Its growth is 0.407% (active).

Question: With COc1ccc(C(=O)COc2ccc(NC(=O)Nc3ccc(Cl)c(C(F)(F)F)c3)cc2)cc1 as the molecule, how does the growth read?
Answer: The growth was 17.7%.

Question: How did the growth turn out when CCOC(=O)C1=C(N)N(c2ccc(C)cc2)C2=C(C(=O)CC(C)(C)C2)C1c1ccccc1Br (stereo not given) was run?
Answer: The growth was 95.7%.

Question: With O=C(c1ccc(F)cc1)C(c1c[nH]c2ccccc12)c1c[nH]c2ccccc12 as the molecule, how does the growth read?
Answer: The growth was 54.7%.

Question: Which growth does the source give for Cn1cc(/C=C(/SS/C(=C/c2cn(C)c3cccc(C(=O)O)c23)C(=O)O)C(=O)O)c2c(C(=O)O)cccc21 here?
Answer: Its growth is 93.4%.

Question: Cn1cc(-c2cc3nc(-c4c[nH]c5ccccc45)cc(N)n3n2)c2cc(Cl)ccc21 was tested. Which growth did it give?
Answer: The growth was -48.5% (active).

Question: How did the growth turn out when O=C1NC2C=CC=CC2/C1=C1/SC(=S)N(C2CC(=O)N(c3ccc(Br)cc3)C2=O)C1=O (stereo not given) was run?
Answer: Its growth is 95.6%.

Question: For Cc1ccc(-c2nc(C#N)c(S(=O)(=O)N3CCN(S(C)(=O)=O)CC3)o2)cc1, which growth is on record?
Answer: The growth was 57.6%.

Question: How did the growth turn out when O=C(c1ccc(Cl)cc1)C(c1c[nH]c2ccccc12)c1c[nH]c2ccccc12 was run?
Answer: The growth was 11%.

Question: Which growth does the source give for O=C(CC(=O)Nc1ccc(Oc2ncnc3scc(Nc4n[nH]c(=S)s4)c23)cc1)Nc1ccc(Cl)cc1 here?
Answer: The growth was 89.6%.

Question: For O=C1S/C(=C\c2ccc([N+](=O)[O-])cc2)C(=O)N1CCN1CCCCC1, which growth is on record?
Answer: Its growth is 109%.

Question: For Cc1ccc(COc2ccc(NC(=O)Nc3ccc(Cl)c(C(F)(F)F)c3)cc2)cc1, which growth is on record?
Answer: Its growth is 84.7%.

Question: With Fc1ccc(-c2csc(Nc3cccc(Nc4nc(-c5ccc(F)cc5)cs4)c3)n2)cc1 as the molecule, how does the growth read?
Answer: Its growth is 63.7%.

Question: COc1ccc(Cn2cc(C#N)c(N)c2C(C)=O)c(OC)c1 was tested. Which growth did it give?
Answer: Its growth is 102%.

Question: For COc1ccccc1-n1cc(C#N)c(N)c1C(=O)c1ccc(Cl)cc1Cl, which growth is on record?
Answer: Its growth is 16.4%.

Question: How did the growth turn out when Cn1cc(-c2cc(N)n3nc(-c4cn(C)c5ccccc45)cc3n2)c2cc(F)ccc21 was run?
Answer: The growth was -21.1% (active).

Question: For COc1ccc(Cc2nn(CC(=O)N/N=C/c3ccc([N+](=O)[O-])cc3)c(=O)c3c(C)noc23)cc1, which growth is on record?
Answer: The growth was 73.9%.

Question: Which growth does the source give for Cc1cc(N=C2NC(=O)/C(=C/c3cc(C(C)(C)C)c(O)c(C(C)(C)C)c3)S2)n[nH]1 here?
Answer: The growth was 5.91% (active).

Question: For COc1cccc(O)c1/C=C1\SCc2cc3c(OC)cccc3[o+]c21, which growth is on record?
Answer: The growth was 108%.

Question: O=C1NC(=S)S/C1=C\c1cn(-c2ccccc2)nc1-c1ccc([N+](=O)[O-])cc1 was tested. Which growth did it give?
Answer: The growth was 13.6%.

Question: Which growth does the source give for COc1ccc(NCc2cn(-c3ccc(C(=O)O)cc3)nc2-c2ccc(F)cc2)cc1C(F)(F)F here?
Answer: The growth was 64.4%.

Question: For CC1(C)CC[C@]2(C(=O)O)CC[C@]3(C)C(=CCC4[C@@]5(C)C[C@@H](O)[C@@H]6OC(c7cccc(F)c7)OC[C@@]6(C)C5CC[C@]43C)C2C1 (stereo not given in full), which growth is on record?
Answer: Its growth is 43.7%.

Question: How did the growth turn out when Cc1ccc(S(=O)(=O)N2CCN(S(=O)(=O)c3oc(-c4ccccc4)nc3C#N)CC2)cc1 was run?
Answer: Its growth is 83%.

Question: How did the growth turn out when O=C(c1ccccc1)c1ccc2nc(-c3ccccc3Br)[nH]c2c1 was run?
Answer: The growth was 0.18% (active).

Question: How did the growth turn out when COc1cc(Nc2nc(O)c(/C=C3\C=Nc4ccccc43)s2)cc(OC)c1OC was run?
Answer: Its growth is 11.4%.

Question: How did the growth turn out when COc1cc(C2CC(c3ccc(Oc4ccc(Cl)cc4)cc3)=NN2c2nc(-c3ccc(Cl)cc3)c(C#N)c(N3CCOCC3)n2)cc(OC)c1OC (stereo not given) was run?
Answer: The growth was 98.9%.

Question: How did the growth turn out when Cn1cc(-c2nnc(N)nc2-c2c[nH]c3ccc(F)cc23)c2cc(Br)cnc21 was run?
Answer: Its growth is 68.1%.
